Pf apPOL block: Pf-apPOL inhibitors, biochemical, fluorescence | inhibition, % at 10 µM | Plasmodium falciparum apicoplast DNA polymerase (apPOL) | AID 1794808, 2022 | Recombinant Pf-apPOL, molecular beacon fluorescence, 1.5 h | 210,000 compounds, 0.25% hits
mHTT-CaM PPI inh: mutant huntingtin-calmodulin interaction inhibitors – biochemical, AlphaScreen, primary screen; inhibition, % at 15 µM; P42858; AID 1671202, 2021; 190,000 compounds, 3.6% hits; AlphaScreen His-mHTT/GST-CaM binding, luminescence;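 note: 0% = both proteins with DMSO and 100% = one protein alone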
* hit, by the source's call; x = not tested or not shown. Only some compounds are listed: those with a hit (about 3.6% of all), similar ones and a draw of the others. Cut-off read from the data, not from the text of the source: active = inhibition above about 50%; inactive = the rest.

SMILES	Pf apPOL block	mHTT-CaM PPI inh
CCN1CCN(CC2CCN(S(=O)(=O)c3cn(C)c(C)n3)CC2)CC1	-3.9	2.9
CCN(CC)S(=O)(=O)c1ccc2[nH]cc(C(=O)NCc3ccc(F)cc3)c(=O)c2c1	-7.1	4.0
NCCSc1nc2ccccc2s1	6.7	9.9
COc1cc(/C=C2/C(=O)N(c3cccc(Br)c3)N=C2C)cc(OC)c1O	-3.2	88.0*
Cc1ccc2ccc(C(Nc3ccccn3)c3cccnc3)c(O)c2n1 (configuration not stated)	-6.3	73.0*
O=C(NNC(=O)c1ccc(OC(F)(F)F)cc1)c1ccc(Cl)cc1	-2.4	x
Cc1cc2[nH]c(C(=O)Nc3ccccc3C)c(CN3CCOCC3)c2s1	-3.0	50.5*
CCOC(=O)CC[C@@H]1CC[C@]2(CCCN(Cc3cccs3)C2)O1	-5.5	93.9*
CC(C)C(=O)N(C)CC(=O)N1N=C(c2ccccc2F)CC1c1ccc(F)cc1 (configuration not stated)	-1.8	14.3
COc1ccccc1NS(=O)(=O)c1ccc2[nH]c3c(c2c1)CCCCC3	-1.7	96.6*
COc1ccc(/C=C(\C#N)c2nn(CCO)c(N)c2C#N)c(OC)c1	-1.2	-1.1
COc1ccc(/C=C2/N=C(c3ccc(F)cc3)OC2=O)c(OC)c1	-7.5	4.0
O=C1Nc2c(Br)cc(Br)cc2/C1=C/c1ccco1	-6.0	12.0
CNC(=O)N1CCCC(c2cccc(C(=O)N3CCN(c4cccc(Cl)c4)CC3)c2)C1 (configuration not stated)	-7.0	97.7*
Cc1ccc(-n2cc(-c3ccc4c(c3)OCO4)[nH]c2=O)cc1Cl	-7.5	86.0*
CC1(C)CC(=O)C2=C(C1)Nc1ncnn1C2c1ccccc1 (configuration not stated)	0.0	-2.0
CCOc1ccc(-c2nnc(Nc3ccc(OC)c(C(=O)NC)c3)c3ccccc23)cc1	8.2	69.0*
CC(C)N(C(=O)Cn1c(=O)[nH]c2ccccc21)c1ccccc1	-3.0	-2.4
Fc1ccc(-c2csc(-c3ccsc3)n2)cc1	4.6	x
CNC(=O)N1CCCC(c2cccc(C(=O)N3CCN(c4ccccc4)CC3)c2)C1 (configuration not stated)	-7.4	-1.0
Oc1ccc(Nc2nc(NCc3ccco3)c3ccccc3n2)cc1	-1.2	53.4*
CCN(CC)c1ccc(N=C2C=CC(=O)c3ccccc32)c(C)c1	-0.3	x
Cc1onc(-c2c(Cl)cccc2Cl)c1C1=NCCO1	-3.3	x
Cc1ccc(S(=O)(=O)NCCC2CCN(C(=O)c3ccc(F)cc3)CC2)cc1C	-3.4	29.6
Cc1nc2c(C(=O)NCCc3ccc(Cl)cc3)cnn2c(C)c1Cc1ccc(F)cc1	-8.5	80.0*
SMILES	Pf apPOL block	mHTT-CaM PPI inh
COc1ccc(-c2ccc[nH]2)cc1	-31.4	62.1*
CC(C)[C@@H](COc1ccccc1)N1CCN(Cc2ccccc2)CCC1=O	-5.8	-1.4
Clc1ccc(-c2nc3ccccc3s2)cc1	-9.6	x
Cc1ccc(C2CC(c3cccc(C)c3)=NN2C(=O)CN2CCOCC2)cc1 (configuration not stated)	-5.8	84.9*
CCCCCC1C(=O)CCC1CC(=O)OC (configuration not stated)	-6.2	x
CC(C)n1c(=O)c(Nc2cccc(OC(F)(F)F)c2)nc2ccncc21	4.9	-32.1
CN(C)C(=O)c1cc2c(s1)CCC(C(=O)NCc1ccc(F)c(Cl)c1)C2 (configuration not stated)	-4.8	12.7
Cc1ccc(C(=O)N2CCC(CCNS(=O)(=O)c3ccc(C)cc3)CC2)cc1	-4.2	36.9
Cc1ccc(C2C(C#N)=C(N)Oc3cc(O)ccc32)cc1 (configuration not stated)	-5.9	9.9
CCCCCCN1C[C@H](n2cc(C3CC3)nn2)[C@@H](O)C[C@@H]1c1ccccc1	0.1	99.3*
CCOc1ccc2nc(C)cc(Nc3cc(Cl)ccc3OC)c2c1	-3.9	27.0
COc1ccc(OC)c(C2C3=C(CC(C)(C)CC3=O)NC3=C2C(=O)c2ccccc23)c1 (configuration not stated)	-4.7	41.0
COc1cccc(C2Oc3ccc(Cl)cc3C3CC(c4ccco4)=NN32)c1 (configuration not stated)	-12.3	47.0
CCOc1ccccc1CN1CCc2nc(Nc3ccc(OC)cc3OC)ncc2C1	-6.2	55.1*
CCN1CCN(C(=O)C2CCN(c3nc4ccc(-c5ccsc5)nc4s3)CC2)CC1	0.5	66.6*
O=C(O)c1cc(NS(=O)(=O)c2ccc(Cl)cc2)cc(C(=O)O)c1	71.4*	-2.8
COc1ccc(C2C=C(c3ccc(Cl)cc3)Nc3nc(CCCO)nn32)cc1OC (configuration not stated)	12.3	52.0*
O=C(Nc1nnc2ccccn12)c1ccc(Cl)cc1	-9.8	51.9*
O=[N+]([O-])c1ccc(-c2nc(-c3ccccc3Cl)no2)cc1	3.9	-8.4
Cc1nn2c(=O)/c(=C/c3c(F)cccc3Cl)sc2nc1=O	-8.6	0.0
Cc1noc(C)c1CC(=O)N1CCCn2cc(-c3ccccc3F)nc21	-0.3	3.6
CCCCOC(=O)C1C2C=CC3(CN(c4cccc(C)c4)C(=O)C13)O2 (configuration not stated)	1.3	-8.2
COc1ccccc1-c1cc(C(=O)NCCc2cccs2)[nH]n1	-5.4	-10.2
COc1ccccc1-c1cc(-c2cc(Cl)ccc2O)n[nH]1	-5.0	30.2
CC(=O)N1CCc2cc(N3CC(C(=O)Nc4cc(C)ccc4C)CC3=O)ccc21 (configuration not stated)	-4.5	0.0
SMILES	Pf apPOL block	mHTT-CaM PPI inh
Cc1ccc(NC(=O)c2oc3ccc(S(=O)(=O)N4CCOCC4)cc3c2C)cc1Cl	-8.1	1.0
COc1ccccc1NC(=O)c1c(N)sc2c1CCCC2	-4.5	30.7
COc1ccc(NC(=O)c2ncn[nH]2)c([N+](=O)[O-])c1	-3.3	100.0*
Cc1n[nH]c(C)c1Sc1ccccc1N=Cc1ccc(C(=O)O)cc1	-2.9	2.0
COc1ccc(OC)c(NC(=O)c2c(NC(=O)CNCc3ccco3)sc3c2CCC3)c1	-0.6	3.4
O=C(Nc1nc(-c2ccccc2)cs1)c1ncn[nH]1	-1.2	23.5
CS(=O)(=O)c1ccc(NC(=O)c2ccco2)cc1	-5.8	-3.1
C=CCNC(=O)C1Cc2ccccc2N2CCN(c3cc(Cl)ccc3OC)CC12 (configuration not stated)	0.7	54.9*
